One assay relates to Staphylococcus aureus. The note with it: Concentration 32 ug.mL-1;; ASSAY_TEST Inhibition of Bacterial Growth; detection method Absorption (OD600); MEDIA CAMHB; plate type 384well; NBS; CORNING #3640; time 18 hr.
The subject of another assay is Escherichia coli. The note with it: Concentration 32 ug.mL-1;; ASSAY_TEST Inhibition of Bacterial Growth; detection method Absorption (OD600); MEDIA CAMHB; plate type 384well; NBS; CORNING #3640; time 18 hr.

Potency and affinity values are given separately.

In general, Inhibition refers to the drop in the measured response relative to a control, in per cent. As to `Cc1cc(C)c(NC(=O)Cn2nc3c(Sc4cccc(F)c4)nccn3c2=O)c(C)c1`, the Inhibition in the assay on Staphylococcus aureus is listed as 9.93%; in the assay on Escherichia coli, -1.39%.
For `COc1ccc(NC(=O)Cn2nc3c(SCc4ccc(Cl)cc4)nccn3c2=O)cc1`, in that order: 4.07% and -0.18%.
Regarding `Cc1c(Cl)cccc1-n1ccn2c(=O)n(Cc3ccc(F)cc3)nc2c1=O`, the Inhibition with Staphylococcus aureus is 2.79%; in the assay with Escherichia coli it was -11.88%.
For `Cc1ccc(Oc2nccn3c(=O)n(CC(=O)Nc4ccccc4F)nc23)cc1`, the figures for the Inhibition with Staphylococcus aureus and in the assay with Escherichia coli were 4.19% and -1.2%, respectively.
As to `O=C(Cn1nc2c(N3CCOCC3)nccn2c1=O)Nc1ccc2c(c1)OCO2`, the Inhibition with Staphylococcus aureus is recorded as 15.61%; with Escherichia coli, 0.24%.
As for `O=S(=O)(c1ccc2nncn2c1)N(Cc1cc(F)cc(F)c1)c1ccc2c(c1)OCO2`, the Inhibition in the assay with Staphylococcus aureus is listed as 8.77%; with Escherichia coli, -5.98%.
As to `O=S(=O)(c1cccn2cnnc12)N(Cc1cccc(Cl)c1)c1cc(F)cc(F)c1`, the values for the Inhibition in the assay with Staphylococcus aureus and in the assay on Escherichia coli were 17.81% and -3.49%, respectively.
On to `COc1ccccc1CNC(=O)Cn1nc2c(SCc3ccc(Cl)cc3)nccn2c1=O`, for which the figures for the Inhibition in the assay with Staphylococcus aureus and in the assay on Escherichia coli were 6.37% and -3.98%, respectively.
The like results for `COc1cccc(-n2ccn3c(SC(C)C(=O)c4ccc(C)c(C)c4)nnc3c2=O)c1` (centres undefined) were, in that order, 13.98% and 1.22%.
With `COc1ccccc1NC(=O)Cn1nc2c(SCc3ccc(Cl)cc3)nccn2c1=O`, the results for the Inhibition with Staphylococcus aureus and in the assay with Escherichia coli were 2.82% and -8%, respectively.
The like results for `O=C(CCc1nnc2c(N3CCCCC3)nc3ccccc3n12)NCc1ccccc1F` were, in that order, 5.87% and 6.41%.
For the compound `CC(C)(C)Sc1ccc2nn(CC(=O)NCc3ccc(Cl)cc3)c(=O)n2n1`, the values for the Inhibition with Staphylococcus aureus and with Escherichia coli were 1.41% and -5.27%, respectively.
Regarding `Cc1ccc(NC(=O)Cn2nc3ccc(-c4ccc(Cl)cc4)nn3c2=O)cc1F`, the results for the Inhibition with Staphylococcus aureus and in the assay with Escherichia coli were 3.27% and -3.59%, respectively.
On to `CSc1cccc(NC(=O)Cn2nc3ccc(C(=O)NCc4ccccc4)cn3c2=O)c1`, for which the Inhibition is recorded as 5.85% with Staphylococcus aureus and -2.4% in the assay on Escherichia coli.
Turning to `CCc1ccccc1NC(=O)Cn1c(=O)c2nnc(C(C)C)n2c2ccccc21`, the Inhibition in the assay with Staphylococcus aureus stood at 5.45%; in the assay on Escherichia coli, 0.46%.
For `Cc1ccc(Oc2nccn3c(=O)n(CC(=O)N4CCN(c5ccccc5F)CC4)nc23)cc1`, in that order: 10.22% and -0.59%.
For `CC(C)CCn1c(=O)c2ccc(C(=O)NC3CCCC3)cc2n2c(=S)[nH]nc12`, the Inhibition with Staphylococcus aureus is reported as -2%; in the assay on Escherichia coli, -7.9%.
Consider `Cc1ccc(CNC(=O)Cn2nc3c(Sc4ccc(C)cc4C)nccn3c2=O)cc1`, for which the Inhibition is -3.31% in the assay on Staphylococcus aureus and -11.72% in the assay with Escherichia coli.
The like results for `COC(=O)c1ccc(NC(=O)CSc2nnc3c4cc(-c5ccc(OC)cc5)nn4ccn23)cc1` were, in that order, 8.99% and 0.03%.
In the case of `CCCN(C)c1nccn2c(=O)n(CC(=O)Nc3ccc(F)cc3)nc12`, the Inhibition in the assay with Staphylococcus aureus was 13.38%; with Escherichia coli it was -2.86%.
For `CCc1ccc(NC(=O)Cn2nc3n(Cc4ccco4)c(=O)c4sccc4n3c2=O)cc1`, the Inhibition with Staphylococcus aureus is recorded as -4.41%; in the assay on Escherichia coli, -6.35%.
In the case of `O=C(Cn1nc2c(Oc3ccccc3)nc3ccccc3n2c1=O)Nc1ccc2c(c1)OCO2`, the Inhibition in the assay with Staphylococcus aureus is recorded as 13.59%; in the assay with Escherichia coli, 2.6%.
Consider `CCCn1c(=O)c2ccc(C(=O)NC3CCCCC3)cc2n2c(=O)n(CC#N)nc12`, for which the Inhibition with Staphylococcus aureus was 0.58%; in the assay with Escherichia coli, 2.29%.
As for `O=C(Cn1nc2ccc(SCc3ccc(Cl)cc3)nn2c1=O)Nc1ccc(F)c(F)c1`, the Inhibition in the assay with Staphylococcus aureus was -1.34%; in the assay on Escherichia coli, -2.62%.
With `COc1ccc(NC(=O)c2ccc3nn(CC(=O)Nc4ccc(C)c(F)c4)c(=O)n3c2)cc1`, the Inhibition is given as 8.14% in the assay on Staphylococcus aureus and -7.69% in the assay with Escherichia coli.
For `Cc1ccc(-n2ccn3c(=O)n(Cc4ccc(Cl)cc4)nc3c2=O)cc1C`, the values for the Inhibition in the assay with Staphylococcus aureus and in the assay with Escherichia coli were 0.27% and -1.91%, respectively.
For `N#CCn1nc2n(Cc3ccccc3)c(=O)c3ccccc3n2c1=O`, in that order: 14.89% and 2.96%.
Take `N#Cc1ccc(NC(=O)Cn2nc3c(Oc4ccccc4)nccn3c2=O)cc1`: the Inhibition in the assay with Staphylococcus aureus is reported as -0.45%; in the assay with Escherichia coli, -6.5%.
As for `CCOc1ccccc1NC(=O)Cn1nc2c(N3CCN(c4ccccc4)CC3)nccn2c1=O`, the Inhibition in the assay on Staphylococcus aureus is 1.85%; in the assay on Escherichia coli it was -3.13%.
The like results for `O=C(CSc1nnc2c(=O)n(-c3ccccc3)ccn12)Nc1ccc(F)cc1F` were, in that order, -3.92% and -2.13%.
As to `Cc1nnc2ccc(S(=O)(=O)N(Cc3cccc(Cl)c3)c3ccc(F)cc3)cn12`, the figures for the Inhibition with Staphylococcus aureus and in the assay on Escherichia coli were 3.62% and -8.44%, respectively.
For `Cc1ccc(-n2ccn3c(SCC(=O)Nc4ccc5c(c4)OCCO5)nnc3c2=O)cc1C`, the Inhibition is listed as 6.11% in the assay on Staphylococcus aureus and -5.98% in the assay on Escherichia coli.
As to `O=C(Cn1nc2ccc(SC3CCCCC3)nn2c1=O)NCc1ccc(Cl)cc1`, the results for the Inhibition with Staphylococcus aureus and in the assay on Escherichia coli were 6.56% and -1.29%, respectively.
For `COC(=O)c1ccc(NC(=O)Cn2nc3ccc(SCc4ccc(Cl)cc4)nn3c2=O)cc1`, the figures for the Inhibition in the assay on Staphylococcus aureus and with Escherichia coli were 18.39% and 1.59%, respectively.
Turning to `CCOC(=O)c1ccccc1NC(=O)Cn1nc2ccc(C(=O)Nc3ccc(OC)cc3)cn2c1=O`, the Inhibition is reported as 0.2% with Staphylococcus aureus and -8.03% with Escherichia coli.
Turning to `O=C(Cn1nc2c3c4c(sc3ncn2c1=O)CCCC4)NCc1ccc(F)cc1`, the values for the Inhibition in the assay with Staphylococcus aureus and with Escherichia coli were 8.69% and -4.83%, respectively.
With `COc1cccc(Oc2nccn3c(=O)n(CC(=O)Nc4ccccc4C(F)(F)F)nc23)c1`, the Inhibition in the assay with Staphylococcus aureus is given as 13.2%; with Escherichia coli, -0.25%.
For `O=C(CSc1nnc2c(=O)n(-c3ccc(F)cc3)ccn12)NCC1CCCO1` (centres undefined), in that order: 0% and -8.97%.
For `Cc1ccc(Cl)cc1NC(=O)Cn1nc2c(SC3CCCCC3)nccn2c1=O`, the Inhibition is 6.67% in the assay with Staphylococcus aureus and -3.22% in the assay on Escherichia coli.
The like results for `Cc1c(Cl)cccc1-n1ccn2c(=S)[nH]nc2c1=O` were, in that order, 26.02% and 0.89%.
Consider `CSc1cccc(NC(=O)Cn2nc3c(Oc4ccccc4C)nccn3c2=O)c1`, for which the Inhibition in the assay with Staphylococcus aureus is 6.72%; in the assay with Escherichia coli, -2.85%.
As for `COc1ccc(OC)c(NC(=O)Cn2nc3c4cc(-c5ccc(Cl)cc5)nn4ccn3c2=O)c1`, the Inhibition was -2.94% in the assay on Staphylococcus aureus and -2.51% in the assay with Escherichia coli.
In the case of `Cc1nnc2ccc(S(=O)(=O)N(Cc3ccccc3Cl)c3ccc(F)cc3)cn12`, the values for the Inhibition in the assay with Staphylococcus aureus and with Escherichia coli were -4.74% and -4.95%, respectively.
The like results for `CCCc1nnc2c(=O)n(CC(=O)Nc3ccc(Br)cc3F)c3ccccc3n12` were, in that order, -16.77% and -13.67%.
In the case of `COc1cccc(-n2ccn3c(SCC(=O)Nc4cc(F)ccc4F)nnc3c2=O)c1`, the results for the Inhibition in the assay on Staphylococcus aureus and with Escherichia coli were 11.04% and -6.25%, respectively.
As for `CCOc1ccc(NC(=O)Cn2nc3c(Sc4ccc(C)cc4C)nccn3c2=O)cc1`, the Inhibition is given as 0.32% with Staphylococcus aureus and -7.3% in the assay on Escherichia coli.
Take `COc1ccccc1NC(=O)Cn1c(=O)c2nnc(C(C)C)n2c2ccccc21`: the figures for the Inhibition in the assay with Staphylococcus aureus and with Escherichia coli were 22.81% and -0.08%, respectively.
As to `Cc1ccccc1CN(c1cccc(F)c1)S(=O)(=O)c1ccc2nncn2c1`, the Inhibition is given as -9.31% with Staphylococcus aureus and -3.51% in the assay on Escherichia coli.
As for `COc1cc(NC(=O)C(C)Sc2nnc3c(=O)n(-c4ccc(F)cc4)ccn23)cc(OC)c1` (centres undefined), the Inhibition in the assay on Staphylococcus aureus was 6.77%; in the assay on Escherichia coli, -6.93%.
The like results for `O=c1c2sccc2n2c(=S)[nH]nc2n1CC1CCCO1` (centres undefined) were, in that order, 3.07% and -0.32%.
`NC(=O)CSc1nnc2c(=O)n(-c3ccccc3)ccn12`: the Inhibition with Staphylococcus aureus stood at 9.05%; in the assay on Escherichia coli, 0.29%.
With `Cc1ccc(C)c(CN(c2cccc(Cl)c2)S(=O)(=O)c2cccn3c(C)nnc23)c1`, the Inhibition in the assay on Staphylococcus aureus is given as 11.55%; with Escherichia coli it was -2.76%.
Regarding `Cc1nnc2c(S(=O)(=O)N(Cc3ccc(F)cc3)c3ccc(F)c(F)c3)cccn12`, the Inhibition in the assay on Staphylococcus aureus is reported as 15.7%; with Escherichia coli it was 3.7%.
Consider `O=C(Cn1nc2c(Oc3ccccc3)nccn2c1=O)Nc1ccccc1Cl`, for which the results for the Inhibition in the assay with Staphylococcus aureus and in the assay with Escherichia coli were 6.14% and -6.19%, respectively.
As to `Cc1ccc(C)c(CSc2nnc3c(=O)n(-c4ccc(Br)cc4)ccn23)c1`, the figures for the Inhibition in the assay on Staphylococcus aureus and with Escherichia coli were 3.9% and -0.75%, respectively.
Regarding `Cc1c(Cl)cccc1NC(=O)Cn1nc2c(N3CCOCC3)nc3ccccc3n2c1=O`, the Inhibition is given as 6.58% in the assay with Staphylococcus aureus and -0.44% in the assay with Escherichia coli.
For `O=c1n(Cc2cccc(C(F)(F)F)c2)nc2ccc(S(=O)(=O)N3CCCC3)cn12`, in that order: 14.07% and -1.1%.
For the compound `CSc1ccc(CNC(=O)Cn2nc3c(N4CCOCC4)nccn3c2=O)cc1`, the figures for the Inhibition in the assay on Staphylococcus aureus and in the assay on Escherichia coli were 19.42% and -0.45%, respectively.
For `O=C(Cn1nc2c(Oc3ccccc3)nccn2c1=O)Nc1ccc(Cl)cc1`, in that order: 8.53% and -4.75%.
For `CCc1cccc(NC(=O)Cn2nc3c(Sc4ccc(C)cc4C)nccn3c2=O)c1`, in that order: -6.82% and -19.78%.
In the case of `O=S(=O)(c1ccc2nncn2c1)N(Cc1cccc(Cl)c1)c1ccc2c(c1)OCO2`, the Inhibition in the assay on Staphylococcus aureus was 4.03%; in the assay on Escherichia coli it was -10.92%.
Consider `CC(C)(C)Sc1ccc2nn(CC(=O)N3CCN(c4ccc(F)cc4)CC3)c(=O)n2n1`, for which the Inhibition in the assay on Staphylococcus aureus was 4%; in the assay on Escherichia coli, 5.62%.
On to `Cc1ccc(Sc2nccn3c(=O)n(CC(=O)N4CCN(c5ccccc5F)CC4)nc23)c(C)c1`, for which the Inhibition is 2.97% in the assay with Staphylococcus aureus and -4.29% in the assay with Escherichia coli.
On to `CCOc1ccc(-n2ccn3c(SCC(=O)c4c(C)[nH]c5ccccc45)nnc3c2=O)cc1`, for which the Inhibition is -0.13% with Staphylococcus aureus and -15.25% with Escherichia coli.
Regarding `COc1ccc(NC(=O)Cn2nc3nc(N4CCOCC4)ccn3c2=O)cc1F`, the Inhibition in the assay on Staphylococcus aureus is listed as -2.35%; in the assay with Escherichia coli it was -9.58%.
Turning to `Cc1ccc(-c2nnc3c(=O)n(CC(=O)Nc4cc(C)cc(C)c4)c4ccccc4n23)cc1`, the Inhibition is 10.86% with Staphylococcus aureus and 0.18% in the assay on Escherichia coli.
Regarding `COc1ccc(-c2noc(Cn3nc4ccc(-c5ccccc5)nn4c3=O)n2)cc1OC`, the Inhibition in the assay with Staphylococcus aureus was 7.44%; with Escherichia coli it was -3.1%.
Consider `Cc1ccc(-n2ccn3c(SCC(=O)N4CCN(c5ccc(F)cc5)CC4)nnc3c2=O)cc1C`, for which the Inhibition in the assay on Staphylococcus aureus was 15.71%; in the assay on Escherichia coli it was -2.64%.
`CCCCOc1ccc(-c2cc3c4nnc(SCC(=O)Nc5cc(F)ccc5C)n4ccn3n2)cc1`: the Inhibition in the assay on Staphylococcus aureus is -12.48%; in the assay with Escherichia coli, -11.69%.
As for `O=C(Cn1nc2c3sc(N4CCCC4)nc3ncn2c1=O)Nc1ccccc1Cl`, the Inhibition is recorded as 4.77% in the assay on Staphylococcus aureus and -9.42% in the assay on Escherichia coli.
`Cc1ccc(Cl)cc1N1CCN(C(=O)CCc2nnc3c4cc(-c5ccccc5)nn4ccn23)CC1`: the Inhibition is listed as 1.17% with Staphylococcus aureus and -6.03% in the assay with Escherichia coli.
As to `CCCc1nnc2c(=O)n(CC(=O)Nc3ccc(C#N)cc3)c3ccccc3n12`, the figures for the Inhibition in the assay with Staphylococcus aureus and in the assay with Escherichia coli were 8.01% and -1.86%, respectively.

Source of the values: ChEMBL document CHEMBL4513146, “CO-ADD screening of Karazin Kharkiv National University (Ukraine) compounds”.
